# The list is not random: actives were taken first. Their share in the collection is about 1.1%.
# Anesthetic bind = candidate novel general anesthetic via apoferritin binding | P02791 | apoferritin/1-aminoanthracene competitive binding, fluorescence | Potency, µM (series often up to 77.5 µM), inactives show at the top dose activity change, negative = displacement, actives largely listed as inhibitors | actives 0.074% (n = 350,000) | AID 485281; note: % is set by controls: 0 for no effect and ±100 for the full control effect; nearly all actives have a fitted effect of over 20% in size
# Target sequence (P02791 2-175 limits assumed): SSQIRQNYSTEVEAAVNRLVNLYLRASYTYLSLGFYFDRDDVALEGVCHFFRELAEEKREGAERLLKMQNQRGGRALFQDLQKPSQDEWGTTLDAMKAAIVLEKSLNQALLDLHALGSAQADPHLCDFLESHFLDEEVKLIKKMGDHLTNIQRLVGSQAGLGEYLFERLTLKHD
#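 In PBS, apoferritin at 10 uM is loaded with 1-AMA from a 50% saturated solution. After 10 min of compound exposure at ambient temperature, reduced 535 nm fluorescence indicates probe displacement.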
# 12-LOX inh = ALOX12 (human) lipoxygenase inhibition; P18054; Potency, µM (titrated, usually from 108 µM), inactives show at the top dose activity change, negative = inhibition, most hits filed as inhibitors; purified 12hLO, xylenol orange hydroperoxide absorbance; AID 1671190; actives 1.1% (n = 580,000); note: % is set by controls: 0 for no effect and ±100 for the full control effect
#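 Purified human 12hLO (150 nM final) in 25 mM Hepes, 0.01% Triton X-100, pH 7.0 was preincubated 15 min at room temperature with compound. Then 40 uM arachidonic acid was added, 30 min. Hydroperoxide was read by Fe-XO absorbance ratio 573/405 nm.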
# Glioma ERSR ind = induces the endoplasmic reticulum stress response in human glioma cells. U87-MG GRP78 promoter luciferase reporter, 16 h. Potency, µM, inactives show top-dose activation, actives largely listed as activators. actives 0.02% (n = 420,000); note: series mostly up to about 76 µM; % of control where 0% means no effect; nearly all actives have a fitted effect of over 35% in size
#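 ERSR induction read as luciferase luminescence (Bright-Glo, 10 min at room temperature) in stably transfected human U87-MG glioma cells exposed to compounds for 16 h, using GRP78 as sensor.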
# Chronic BCR inh = chronic active BCR signaling inhibition; ABC-DLBCL IkBa-CBG/CBR reporter, luminescence ratio, 4 h; Potency, µM (doses to about 46.1 µM), for the others: at the highest dose activity change, negative = inhibition, most hits filed as inhibitors; actives 0.05% (n = 340,000); AID 493014; active = well fitted inhibition curve with a large enough effect in the signal ratio, with a control signal flat, not every such curve was filed as active; inconclusive = small, poorly fitted or top-dose-only effect, or effect the other way, or a change in a side signal; the % refers to the signal ratio;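 note: plate controls were basal doxycycline-induced cells for no effect and cells given 10 µM MG132 for full effect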
#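 Concentration-response series (up to 46 uM) were applied to TMD8 dual-reporter cells for 4 h at 37C with doxycycline. Green/red ratio, after filter-overlap correction, defined %Activity; red signal alone was normalised to basal cells and zero luminescence.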
# The depositor's hits bear a star; ? = inconclusive; . = not tested or not shown; ! = not confirmed by another sample; [ ] = another dose, or the depositor's remark. Unless noted, calls come from the whole dose curve; as a rule, active = well fitted curve in the direction sought with a large enough effect; inconclusive = small, poorly fitted or top-dose-only effect, or another doubt; inactive = no such curve, though single readings can be large; an effect the other way counts as inactive or inconclusive. Potency is the fitted concentration of half-maximal effect.
SMILES,Anesthetic bind,12-LOX inh,Glioma ERSR ind,Chronic BCR inh
Cc1nc(-c2ccccc2)sc1C(C)N (configuration not stated),.,-9%,.,.
CCCNC(=O)NC(=O)CSc1nc(NC2CC2)c2ccccc2n1,.,-17%,.,.
CC(C)c1cc(C(=O)NNC(=S)NCc2ccco2)c(O)c(C(C)C)c1,-7%,35µM*,-6%,?
COc1cc(NS(=O)(=O)c2ccc(NC(=S)NC(=O)c3cccs3)cc2)nc(OC)n1,-8%,32µM*,-2%,4%
COc1ccc(Nc2nccc3c(=O)cc(N4CCOCC4)oc23)cn1,.,25µM*,.,.
Cc1ccccc1C(C)NC(=O)CCC(=O)c1ccc2c(c1)CCC2 (configuration not stated),.,3%,.,.
COc1cc(C)c(CN2CCC(Cc3ccccc3)CC2)cc1C,-10%,?,-3%,?
CCCC1=C(C(=O)OCC)C(c2c(F)cccc2Cl)NC(=O)N1C (configuration not stated),.,-5%,.,.
COc1cccc(NC(=S)NC(=O)/C=C/c2ccco2)c1,3%,0%,2%,-15%
Cc1cc(C)c(S(=O)(=O)Nc2cnc3ccccc3c2)c(C)c1,-14%,16µM*!,-3%,0%
Nc1cc(S(=O)(=O)Nc2ccc(Cl)cc2)ccc1N1CCOCC1,-11%,45µM*,-3%,-11%
CC(=O)NC(NC(=S)Nc1ccc(C)cc1C)C(Cl)(Cl)Cl (configuration not stated),-8%,?,-1%,-2%
Cc1cccc(NC(=S)NCCSc2ccc(Cl)cc2)c1,-5%,?,-2%,?
O=C(NC(=S)Nc1cccc(C(F)(F)F)c1)c1ccc2nonc2c1,?,35µM*,2%,-3%
O=C(Nc1ccncc1)c1ccc(SC(F)(F)F)cc1,.,-7%,.,.
CNC(=O)c1cccc(NC(=O)CSCc2csc(-c3ccccc3)n2)c1,.,-8%,.,.
COc1ccc2c(c1)c(C(=O)CNc1nc(C)cs1)c(C)n2C,-19%,8.9µM*,-3%,2%
COCCCN1C(=O)C(O)=C(C(C)=O)C1c1cccc(F)c1 (configuration not stated),-11%,7.9µM*,-2%,4%
CCCCN(Cc1ccccc1)c1ccc(NS(=O)(=O)c2ccc(C(C)=O)cc2)cc1C(=O)O,.,4.5µM*,.,.
CCN1/C(=C/C(C)=C/c2sc3ccccc3[n+]2CC)Sc2ccccc21,?,35µM*!,-13%,-11%
O=C1NC(=O)C(=Cc2ccc(Cl)cc2Cl)S1,.,40µM*,-6%,.
NNC(=S)Nc1ccc(Br)cc1,.,7.1µM*,.,.
CCOc1ccc(-c2n[nH]c(C)c2-c2ccccc2OC)c(O)c1,?,39%,-5%,?
O=C(O)Cc1sc(-c2cccnc2)nc1-c1ccc(Br)cc1,-1%,35µM*,-5%,?
COc1ccccc1CNC(=O)C(C)Sc1nc2cc(Cl)ccc2n1C (configuration not stated),.,-6%,.,.
SMILES,Anesthetic bind,12-LOX inh,Glioma ERSR ind,Chronic BCR inh
Cc1ccc(NCC(=O)N=Nc2c(O)[nH]c3ccc([N+](=O)[O-])cc23)cc1,-8%,0%,40µM*,20%
COc1ccc(Nc2nc3ccccc3c3nnc(C)n23)cc1Cl,-11%,3.2µM*,4%,.
Cc1ccc2nc(-c3ccccc3)c(Cc3ccsc3)n2c1,.,-5%,.,.
Cc1ccccc1-n1nnnc1SCC(=O)N(Cc1ccco1)C1=CCCCC1,.,8.9µM*,.,.
S=c1[nH]nc(-c2cc(-c3ccccc3)n[nH]2)n1/N=C/c1ccc(Br)s1,-13%,25µM*,1%,?
Cc1ccc(Cl)c(OCc2n[nH]c(=S)n2C)c1,.,32µM*,.,.
CN1CCN(c2ncc3nc(-c4ccc(Cl)cc4)c(=O)n(Cc4ccc(F)cc4)c3n2)CC1,.,?,-5%,.
Cc1cc(NS(=O)(=O)c2ccc(NC(=S)NCc3ccccc3)cc2)no1,-3%,45µM*,-4%,-3%
Cc1cc(C)nc(SC(C(=O)c2ccccc2)c2ccccc2)n1 (configuration not stated),.,-7%,.,.
Cn1c(=O)[nH]c(=O)c2c1nc(NC1CCCCC1)n2CC(=O)c1ccccc1,.,5%,.,.
O=C(Nc1ccc2c(c1)CCC2)N1CCC2(CC1)OCCO2,.,-2%,.,.
CCC1CCC(NC(=O)c2ccncc2)CC1 (configuration not stated),.,-4%,.,.
O=C1C(n2ccc3ccccc32)c2ccccc2N1Cc1ccc(C(F)(F)F)cc1 (configuration not stated),.,32µM*,.,.
CCC(C)C(=O)N1CCCC2CCCCC21 (configuration not stated),.,-4%,.,.
Oc1cccc(-c2c3nc(c(-c4cccc(O)c4)c4ccc([nH]4)c(-c4cccc(O)c4)c4nc(c(-c5cccc(O)c5)c5ccc2[nH]5)CC4)C=C3)c1,.,3.6µM*,-6%,.
Cc1c(C(O)CN2CCN(Cc3ccc4c(c3)OCO4)CC2)c2ccccc2n1C (configuration not stated),6%,45µM*,-4%,?
COC(=O)CCn1c(SC(C)C(=O)c2ccc(Br)cc2)nc2ccccc2c1=O (configuration not stated),.,-1%,.,.
COc1cc(Nc2nc(SCC#N)nc3ccccc23)cc(OC)c1OC,-12%,1%,-2%,3%
COC(=O)C1=C(C)N(c2cccc(C)c2)C(=S)NC1c1ccc(-n2ccnc2)cc1 (configuration not stated),.,40µM*,.,.
Cc1nn(-c2ccc(Cl)c(Cl)c2Cl)c(=O)c2ccccc12,18µM*,-25%,-1%,?
COC(=O)C1=C(C)N(Cc2ccc(C)cc2)C(=O)/C1=C\c1ccc(O)c(OC)c1,?,28µM*,15%,0%
COc1ccc(C(c2c(NC(=O)c3ccco3)sc(C)c2C)N2CCOCC2)cc1OC (configuration not stated),.,-25%,-4%,-1%
O=C1C(=O)c2cccnc2-c2ncccc21,.,4µM*,-10%,.
Cc1ccc(NNC(=O)c2c(C)noc2C)cc1Cl,-4%,?,-1%,?
NC(=O)Cc1c[nH]c2ncc(-c3cccc(C(F)(F)F)c3)cc12,.,15%[176 µM],.,.
SMILES,Anesthetic bind,12-LOX inh,Glioma ERSR ind,Chronic BCR inh
Cc1cc(C)cc(CC2CC(=O)N(c3nc(C)cc(C)n3)C2=O)c1 (configuration not stated),5.6µM*,-5%,1%,?
COc1ccc(NC(=S)/N=C(\N)Nc2nc(C)c3ccc(C)cc3n2)cc1,-8%,?,-3%,?
CCC(O)CC(C(=O)NNc1ccccc1)C(=O)NNc1ccccc1 (configuration not stated),-3%,11µM*,-5%,-1%
CC(=O)Nc1ccc(/C(C)=N/NC(=O)c2ccc(F)cc2)cc1,-3%,29%,6%,?
Fc1ccc(-c2nc(CSc3ncn[nH]3)co2)cc1,.,-2%,.,.
O=C(CSc1nc2ccc(Cl)cc2[nH]1)N1N=C(c2cccs2)CC1c1ccco1 (configuration not stated),.,18µM*,.,.
CC(C)c1ccc(Nc2n[nH]c(=S)s2)cc1,.,6.3µM*,4%,.
O=C(CCc1ccccc1)NCC12CC3CC(CC(C3)C1)C2,.,22%,.,.
